Mtb FBA inh = inhibits M. tuberculosis FBA enzyme. inhibition, % at 1 µM. AID 588726. 2.3% of 360,000 active. purified M. tuberculosis FBA, fluorescence read-out; in the data active = inhibition above about 27%
Target sequence (P9WQA3 whole entry, looked up): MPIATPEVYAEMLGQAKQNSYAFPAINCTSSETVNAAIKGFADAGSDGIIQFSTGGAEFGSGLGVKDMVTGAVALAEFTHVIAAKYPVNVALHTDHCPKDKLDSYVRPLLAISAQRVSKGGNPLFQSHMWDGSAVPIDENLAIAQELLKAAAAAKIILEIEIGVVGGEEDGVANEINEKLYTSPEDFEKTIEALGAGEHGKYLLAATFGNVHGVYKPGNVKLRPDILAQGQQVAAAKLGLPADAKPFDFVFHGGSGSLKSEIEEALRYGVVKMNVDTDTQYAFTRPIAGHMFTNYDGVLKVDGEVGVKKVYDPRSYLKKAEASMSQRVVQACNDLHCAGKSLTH
Anthrax LF prot = inhibitors of Bacillus anthracis lethal factor protease | P15917 | multiplex microsphere protease cleavage assay, LF | inhibition, % at 10 µM | 0.12% of 360,000 active | AID 588501
BoNT-A LC inh2 = BoNT A light chain protease inhibition; multiplex microsphere protease substrate cleavage, flow cytometry; inhibition, % at 10 µM; 0.17% of 360,000 active; AID 588499
GDH-TPI inh = counter-screen for M. tuberculosis FBA inhibitors: GDH-TPI coupled enzymes. 1.2% of 360,000 active. GDH-TPI coupled enzyme counterscreen, NADH absorbance. AID 588335. inhibition, % at 4.8 µM; in the data active = inhibition above about 30%
BoNT F protease = inhibitors of Botulinum neurotoxin F light chain protease. inhibition, % at 10 µM. Multiplex microsphere protease cleavage assay, flow cytometry. 0.22% of 360,000 active; in the data active = inhibition above about 35%, passing the limit was not always enough; inconclusive = no clear call, values can overlap the other calls
Bead autofluor = compound fluorescence in toxin protease inhibitor counterscreen | compound autofluorescence counterscreen, microsphere flow cytometry; active compounds read high | fluorescence intensity (concentration not given with the values) | 3.1% of 360,000 active; in the data active = fluorescence intensity above about 16000; inconclusive = no clear call, values can overlap the other calls
Numbers stand for hits; n = inactive; u = inconclusive; x = no result given. This is a sample that favours compounds with a hit; in the whole collection about 6.7% have one here. Rule as the data show it, unless noted: active = inhibition above about 30%; inconclusive = no clear call, values can overlap the other calls; inactive = below that.

SMILES	Mtb FBA inh	Anthrax LF prot	BoNT-A LC inh2	GDH-TPI inh	BoNT F protease	Bead autofluor
Cc1ccc(SC(C)C(=O)Nc2cccc(N(C)S(C)(=O)=O)c2)cc1 (stereo not drawn)	n	n	n	n	n	19657
COc1ccc(/C=C(\C#N)C(=O)NCC(c2ccc(F)cc2)N2CCOCC2)cc1 (stereo not drawn)	n	n	n	43	n	n
Cc1c(C(=O)N2CCN(C)CC2)oc2c1C(=O)CC(C)(C)C2	n	n	n	n	n	21465
Cc1ccc(/C=N/Nc2ccc3c(C(F)(F)F)cc(C(F)(F)F)nc3n2)cc1	n	n	n	n	n	n
COC(=O)c1sccc1-n1cc(C#N)c(=O)n(C)c1=O	n	n	n	n	n	n
Cc1cc(NS(=O)(=O)c2ccc(NC(=S)NC(=O)c3ccc(C(C)(C)C)cc3)cc2)no1	n	n	n	n	n	n
Nc1nc(=S)c2ncn(C3CCCCC3)c2[nH]1	n	n	n	31	n	n
NS(=O)(=O)c1ccc(NC(=O)/C=C/c2ccco2)cc1	n	n	n	n	n	n
COc1ccc(C(=O)N(C)C(C)c2ccon2)cc1OC1CCN(C(C)C)CC1 (stereo not drawn)	n	n	n	n	n	n
O=C(O)c1ccc(/C=N/NC(=O)c2ccc(NS(=O)(=O)c3cccs3)cc2)cc1	n	n	n	73.9	n	n
COc1cc(S(=O)(=O)NC2CCCC2)ccc1F	n	n	n	n	n	16811
CC(C)NC(=O)c1cc2cc(Br)ccc2oc1=O	n	n	n	n	n	n
COc1ccc(CCNc2ncnc3[nH]ncc23)cc1OC	n	n	n	n	n	n
Cc1ccc(S(=O)(=O)N2CCN(C(=O)CC(C)C)CC2)cc1	n	n	n	n	n	n
O=C1CC(=O)N(c2ccc(Cl)cc2Cl)C(=O)N1	n	n	n	n	n	21690
O=C(Nc1ccc(Cc2ccncc2)cc1)c1ccc(Br)o1	n	n	n	n	n	n
CC(=O)c1ccc(OCc2cc(=O)n3ccsc3n2)cc1	n	n	n	n	n	n
COc1cccc(CNc2nc3ccc(NC(C)=O)cc3s2)c1	n	n	n	n	u	n
CCCCNCCOCCSc1ccc(Cl)cc1	n	n	n	n	n	21188
CN1/C(=C\C(=S)NC(=O)c2ccccc2Cl)C(C)(C)c2ccccc21	n	n	38.3	n	n	n
COc1ccc(NS(=O)(=O)c2ccc(SC)cc2)c(OC)c1	n	n	n	n	n	21230
CC(=O)c1cc(C#N)c(SCC(=O)O)nc1C	n	n	n	n	n	u
CCOc1ccc(C(CC(=O)O)NC(=O)c2ccco2)cc1 (stereo not drawn)	n	n	u	n	n	19729
C=C(C)CSc1nnc([C@@H](N)Cc2c[nH]c3ccccc23)o1	n	n	u	n	n	19997
C=CCSc1nsc(NC(=O)Nc2ccc(F)cc2)n1	n	n	n	n	u	n
SMILES	Mtb FBA inh	Anthrax LF prot	BoNT-A LC inh2	GDH-TPI inh	BoNT F protease	Bead autofluor
CCOC(=O)C(O)(CC(=O)c1ccc(Cl)cc1)C(=O)OCC	n	n	n	n	n	n
O=C([O-])c1ccc(-[n+]2c(-c3ccccc3)cc(-c3ccccc3)cc2-c2ccccc2)cc1	n	n	n	n	n	n
O=C1NC(=O)C2(CCN(c3ccccc3)CC2)C(=O)N1	n	n	n	n	n	n
CNC(=S)N/N=C/c1c(C(=O)OC)cnn1-c1ccc(F)cc1F	n	n	n	46	u	n
CCN(CC)c1ccc(/C=C2\C(=O)NC(=O)N(CC3CCCO3)C2=O)cc1 (stereo not drawn)	n	n	n	32.7	n	n
Cc1ccc(S(=O)(=O)N2CCN(S(=O)(=O)N(C)C)CC2)cc1	n	n	n	n	n	n
Cn1c(=O)c2c(nc(SCC(=O)NC34CC5CC(CC(C5)C3)C4)n2C)n(C)c1=O	n	n	n	n	n	23851
Cc1cc(/C=C2/SC(=S)N(c3cccc(C(F)(F)F)c3)C2=O)c(C)n1-c1cccnc1	n	46	53	n	84	n
CCC1CCCCN1C1Sc2ccc(C(=O)OC)cc2NC1=O (stereo not drawn)	n	n	n	n	n	n
CCCCNC(=O)c1nc(C2CCN(S(=O)(=O)c3ccccc3)CC2)oc1-c1cccc(C(F)(F)F)c1	n	n	n	x	n	n
CCN(CC)c1ccc2cc(-c3nnc(-c4ccncc4)o3)c(=O)oc2c1	n	n	n	n	n	24761
Nc1nonc1C(=O)N/N=C/c1ccc([N+](=O)[O-])o1	n	n	n	n	n	n

Source: PubChem (several laboratories)
